Experimental data as given in PubChem BioAssay AID1531 (NMMLSC, 2009).
In all, about 290,000 compounds went through this assay and about 3,300 (1.1%) were called active. What follows is part of a selection rich in actives, with near analogues and random picks from the rest. Unmarked numbers belong to inactive results. No stated cut-off is given here; in the data, active means binding response below about 67% or above about 130%; inconclusive means no clear call, values can overlap the other calls; inactive means in between.

target: Mitogen-activated protein kinase kinase kinase 2 (Homo sapiens) (UniProt Q9Y2U5); assay: modulators of MEK5 binding to wildtype MEKK2, primary screen, biochemical, multiplex bead flow cytometry, Alexa488-MEK5 (AID 1531); settings: Alexa488-MEK5 binding to MEKK2 WT, at 10 µM, actives lie on both sides

SMILES	binding response (% of control)
COc1cc(C2C3=C(CCCC3=O)OC3=C2C(=O)CCC3)ccc1OCC(=O)Nc1ccccc1	96%
O=c1[nH]cccc1-c1nc2ccccc2n1Cc1ccc(Cl)cc1	105%
COc1ccc(N=Cc2c(O)[nH]c3ccccc23)cc1OC	103%
COc1cc(C(=O)NCCOC(=O)c2cccc(N(C)C)c2)cc(OC)c1OC	96%
O=[N+]([O-])c1ccc(N/N=C/c2ccccc2)cc1	99%
Cc1[nH]c(=O)c(C(=O)/C=C/c2ccccc2)c2c1CCCC2	101%
c1ccc2cc(OCCN3CCCC3)ccc2c1	102%
COc1cccc(OCC(=O)NNC(=O)c2cnccn2)c1	2% [inhibitor] (active)
Nc1cc(N)nc(SCc2cccc(F)c2)n1	104%
Cc1cc(S(=O)(=O)c2cc3ccc(O)c(C)c3oc2=O)ccc1F	102%
CC(NS(=O)(=O)c1ccc(Br)cc1)C(=O)NCC1CCCO1 (configuration not stated)	100%
CC(C)C(C)NC(=O)COc1ncnc2ccccc12 (configuration not stated)	105%
O=[N+]([O-])c1ccccc1NCc1ccccc1Cl	66%
Cc1cc2cc(CNC(=O)c3ccc(S(=O)(=O)N4CCOCC4)cc3)ccc2[nH]1	97%
CN(C)CCCNC(=O)/C=C/c1ccc(OCc2c(F)cccc2Cl)cc1	170% (active)
C/C(=N\NC(=O)C1(C)CC1(Br)Br)c1ccc(C)cc1C (configuration not stated)	98%
CN=C1SC(C(=O)O)CC(=O)N1C (configuration not stated)	3% (active)
O=C(O)CSc1c2c(nc3cc(C(=O)Nc4cccc(C(F)(F)F)c4)ccc13)CCCC2	105%
Oc1ccc(-n2nnnc2SCc2c(F)cccc2Cl)cc1	98%
COc1ccc(SC[C@H](Cc2ccccc2)N2CCN(CCc3ccccc3)CCC2=O)cc1	158% (active)
O=C(Cc1csc(Nc2nc(=S)[nH]c3ccccc23)n1)NCCCN1CCN(c2cccc(Cl)c2)CC1	150% (active)
Cc1cc(-c2csc(N)n2)c(C)n1-c1ccccc1	-9% (active)
Cc1ccc2c(c1)N(CC(=O)N1CCC(C)CC1)C(=O)c1cccnc1O2	103%

SMILES	binding response (% of control)
O=C(CN1CCCCCC1)Nc1ccc(S(=O)(=O)N2CCCCC2)cc1	100%
COc1ccc(S(=O)(=O)N2CCC(C(=O)NCCC(=O)NCc3cccc(OC)c3)CC2)cc1	104%
O=C(Nc1cccc(Br)c1)c1ccc2snnc2c1	97%
Fc1ccccc1/C=N/Nc1cc(N2CCCCC2)ncn1	108%
Cc1nn(CC(=O)NCCc2ccccc2)c(=O)c2cc3occc3n12	111%
O=C(O)c1ccccc1C(=O)Nc1ccccc1[N+](=O)[O-]	0% (active)
COc1ccc(N2CCN(C(=O)[C@@H](NC(=O)c3cc(OC)cc(OC)c3)C(C)C)CC2)cc1	108%
COc1ccc(NC(=O)NCCN2CCN(c3ccc(C)cc3)CC2)c(Cl)c1	113%
CCN1/C(=C/c2ccc3ccc(C)cc3[n+]2CC)Sc2ccccc21	74%
O=C(c1ccc(Cl)cc1)n1cnc2ccccc21	106%
CCn1c(SCC(=O)Nc2ccc3c(c2)OCCO3)nnc1-c1ccncc1	106%
CC(C)c1c(C(=O)N/N=C/c2ccccc2C(=O)O)nnn1-c1nonc1N	102%
Cn1c(C(=O)NCCCN2CCCCC2)cc2sccc21	138% (active)
CCOC(=O)C1CCN(c2ccc(C(=O)O)cc2[N+](=O)[O-])CC1	101%
O=C(NCCN1CCOCC1)c1ccc2c(c1)N(Cc1ccc(Cl)cc1)CCS2	104%
CCc1cccc(C)c1NS(=O)(=O)c1cc(Br)cnc1N	92%
C=CCC1(C(=O)N(C)Cc2ccccc2)CCN(C(=O)OC(C)(C)C)CC1	94%
Cc1cn(COC/C=C/c2ccccc2)c(=O)[nH]c1=O	-7% [inhibitor] (active)
Cc1ccc(OCC(=O)OC(C)CN(C)Cc2ccccc2)cc1 (configuration not stated)	94%
O=C(OCc1cc2ccccc2[nH]c1=O)c1cccnc1	109%
O=C(NCCCN1CCOCC1)c1cc(-c2ccc(Cl)cc2)on1	103%
CCOC(=O)c1cc2occc2n1CC(=O)NC1CCC(C)CC1 (configuration not stated)	99%
CC(=O)N1CC(=O)N(CC(=O)Nc2ccc(Br)cc2)C1=S	97%

SMILES	binding response (% of control)
COc1ccc(CCNS(=O)(=O)c2cc3c(cc2C)NC(=O)CO3)cc1OC	98%
O=C(OCC1O[C@@H](OC(=O)c2cc(O)c(O)c(O)c2)[C@@H](OC(=O)c2cc(O)c(O)c(O)c2)[C@@H](OC(=O)c2cc(O)c(O)c(O)c2)[C@@H]1OC(=O)c1cc(O)c(O)c(O)c1)c1cc(O)c(O)c(O)c1 (some centres not stated)	62% [inhibitor] (active)
COc1cc(NC(=O)NCC2CCN(Cc3ccc(C)cc3)CC2)cc(OC)c1OC	113%
Cc1ccc(N2C(=O)CC(N3CCSCC3)C2=O)c(C)c1 (configuration not stated)	62% [inhibitor] (active)
O=C(NC1CCN(Cc2ccccc2)CC1)c1cc(Br)c(Br)[nH]1	140% (active)
CS(=O)(=O)N(CC(=O)N1CCN(Cc2ccccc2)CC1)c1ccc2c(c1)OCCO2	103%
COC(=O)c1c(NC(=O)COc2ccc(Cl)cc2Cl)sc2c1CC(C)(C)NC2(C)C	147% (active)
CC1(C)Cc2c(sc(NC(=O)C(=O)N3CCOCC3)c2C#N)CO1	95%
COc1cc(OC)c(C(=O)NCc2ccc3c(c2)OCO3)cc1OC	102%
COc1cccc(OCC(=O)Nc2ccccc2C(N)=O)c1	115%
CC(C)(C)NC(=O)Cn1cnc([N+](=O)[O-])n1	2% [inhibitor] (active)
CCCCCCCCCCCCN1[C@@H](CC(C)=O)c2cc(F)cc(F)c2S1(=O)=O	103%
CC1(C)S[C@@H]2[C@H](NC(=O)COc3ccccc3)C(=O)N2C1C(=O)OCc1ccccc1 (some centres not stated)	93%
CCN(CC)CCC(c1cc(OC)c(OC)c(OC)c1)c1c(OC)cc(OC)c2c(-c3ccccc3)cc(=O)oc12 (configuration not stated)	90%
COc1ccc(Cn2c(=S)[nH]c3cc(C(=O)NCCCN4CCOCC4)ccc3c2=O)cc1	115%
CCC(C)(C)NC(=O)C1c2ccccc2Oc2ccccc21	97%
CCOc1ccc(C)cc1S(=O)(=O)NC1CCCCCC1	106%
Cc1ccc(CC2CC(=O)N(c3cc(C)ccc3C)C2=O)cc1 (configuration not stated)	101%
COc1ccc(CCn2c(NCCCN3CCOCC3)nc3c2c(=O)[nH]c(=O)n3C)cc1	103%
CC1(OC(=O)C2CCCC2)C(=O)C=C2C=C(c3ccc(C#N)cc3)OC=C2C1=O (configuration not stated)	90%
O=C(O)c1ccccc1-c1ccccc1C(=O)NCCc1ccccc1	100%
CC(=O)c1cc(CN2CCC(C(=O)Nc3cccc(-c4cscn4)c3)CC2)cs1	116%
Cc1cc(C)n(CCNS(=O)(=O)c2ccc(Cl)cc2)n1	103%

SMILES	binding response (% of control)
Cc1noc(C)c1S(=O)(=O)N(C)Cc1ccccc1	5% [inhibitor] (active)
Cc1ccc(S(=O)(=O)/N=S(\C)C(C)C)cc1 (configuration not stated)	2% [inhibitor] (active)
CSc1ccccc1NC(=O)c1ccc2c(c1)CCN2S(C)(=O)=O	106%
C#CCOCCOCCOCCNc1nc(N2CCN(C(=O)[C@H](CCC(=O)O)n3cc(C(N)CO)nn3)CC2)nc(N2CCN(C(=O)[C@H](CCCCN)n3cc(C(N)CC(C)C)nn3)CC2)n1 (some centres not stated)	69%
Cc1cc2cc(CNC(=O)c3cccs3)ccc2[nH]1	55% [inhibitor] (active)
Cc1nn(-c2ccccc2)c(C)c1NC(=O)COc1ccc(Cl)cc1Cl	103%
CCn1c(SCC(=O)NC2CC2)nnc1-c1ccccc1OC	100%
Cc1nc2ccccc2nc1N/N=C/c1ccc(O)cc1O	101%
CN1CCC(CN)(N2CCN(c3ccccc3)CC2)CC1	146% (active)
CCOc1ccc(/C=C2\SC(=S)N(NC(=O)c3ccncc3)C2=O)cc1OC	95%
COc1ccc(-c2noc(C(C)NS(=O)(=O)c3ccc(NC(C)=O)cc3)n2)cc1 (configuration not stated)	95%
COc1cccc(N(CC(=O)NC2CCCCCC2)S(=O)(=O)c2ccccc2)c1	111%
O=C(Nc1ccc(C(=O)N2CCCCC2)cc1)c1cccc([N+](=O)[O-])c1	100%
OC(COc1cccc2ccccc12)CN1CCN(c2ccccn2)CC1 (configuration not stated)	105%
Cc1cc(C(=O)NC2CCN(Cc3ccccc3)CC2)n[nH]1	98%
COC(=O)c1[nH]c2cccc(C)c2c1NC(=O)CN1CCCc2ccccc21	18% [inhibitor] (active)
O=C1/C(=C\c2cccnc2)CN(Cc2ccccc2)C/C1=C\c1cccnc1	119%
CCOc1ccccc1-c1cc(C(=O)N/N=C(\C)c2cccnc2)c2ccccc2n1	92%
COc1cc(NC(=O)C2=CC(c3ccc(C)cc3)=NS(=O)(=O)N2C)cc(OC)c1OC	105%
O=C1CC(N2CCN(c3ccc(F)cc3)CC2)C(=O)N1c1ccccc1 (configuration not stated)	101%
OCC[C@H]1C[C@H](O)[C@@H](O)[C@]2(CCCCO2)O1	98%
O=C(C1CCC(=O)N(C2CC2)C1)N1CCN(c2ccc(Cl)cc2)CC1 (configuration not stated)	104%
Cc1ccc2c(c1)C1CN(C)CCC1N2C(=O)c1ccccc1NS(=O)(=O)c1ccc(F)cc1C (configuration not stated)	98%
